In the supplement of paper PMC6555819:

How the values were obtained:
Assay in all cases: PBM binding z-score (relative to random genomic background probes); higher = stronger binding; sequences stand for … in GC…GCGATTGACAGCGTAGAATGAAGG
[1] = system: FXR:RXRa (NR concentration 270 nM, RXRa partner concentration 90 nM)
Method in brief: (§1)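 Ligand-free nuclear receptor dimers were bound for 1 h to custom Agilent 4×180K protein-binding microarrays. Detection used antibodies against each partner (one per run). Binding z-scores rest on regression-normalized fluorescence, with random background probes as the reference.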

[2] = system: LXRa:RXRa (NR concentration 270 nM, RXRa partner concentration 90 nM)
Method in brief: as §1

[3] = system: LXRa homodimer (NR concentration 270 nM)
Method in brief: as §1

[4] = system: LXRb:RXRa (NR concentration 270 nM, RXRa partner concentration 90 nM)
Method in brief: as §1

[5] = system: LXRb homodimer (NR concentration 270 nM)
Method in brief: as §1

[6] = system: PPARa:RXRa (NR concentration 270 nM, RXRa partner concentration 90 nM)
Method in brief: as §1

[7] = system: PPARg:RXRa (NR concentration 180 nM, RXRa partner concentration 90 nM)
Method in brief: as §1

[8] = system: PPARg:RXRa 270nM:90nM, anti-RXR (NR concentration 270 nM, RXRa partner concentration 90 nM)
Method in brief: as §1

[9] = system: PPARg:RXRa 30nM:10nM, anti-RXR (NR concentration 30 nM, RXRa partner concentration 10 nM)
Method in brief: as §1

[10] = system: PPARg:RXRa 90nM:30nM, anti-RXR (NR concentration 90 nM, RXRa partner concentration 30 nM)
Method in brief: as §1

[11] = system: PPARg:RXRa DBDmut IVT, anti-RXR (DBD mutation: RXRa K156A/R161A, NR concentration 270 nM, RXRa partner concentration 90 nM)
Method in brief: as §1

[12] = system: PPARg:RXRa IVT, anti-PPARg (NR concentration 270 nM, RXRa partner concentration 90 nM)
Method in brief: as §1

[13] = system: PPARg DBDmut:RXRa IVT, anti-PPARg (DBD mutation: PPARg1 K132A/R137A, NR concentration 270 nM, RXRa partner concentration 90 nM)
Method in brief: as §1

[14] = system: PPARg DBDmut IVT, anti-PPARg (DBD mutation: PPARg1 K132A/R137A, NR concentration 270 nM)
Method in brief: as §1

[15] = system: PPARg homodimer (NR concentration 180 nM)
Method in brief: as §1

[16] = system: PXR:RXRa (NR concentration 270 nM, RXRa partner concentration 90 nM)
Method in brief: as §1

[17] = system: PXR homodimer (NR concentration 270 nM)
Method in brief: as §1

[18] = system: RARa:RXR (NR concentration 270 nM, RXRa partner concentration 90 nM)
Method in brief: as §1

[19] = system: RARa homodimer (NR concentration 270 nM)
Method in brief: as §1

[20] = system: RARb:RXRa (NR concentration 270 nM, RXRa partner concentration 90 nM)
Method in brief: as §1

Sequence	PBM binding z-score [1]	PBM binding z-score [2]	PBM binding z-score [3]	PBM binding z-score [4]	PBM binding z-score [5]	PBM binding z-score [6]	PBM binding z-score [7]	PBM binding z-score [8]	PBM binding z-score [9]	PBM binding z-score [10]	PBM binding z-score [11]	PBM binding z-score [12]	PBM binding z-score [13]	PBM binding z-score [14]	PBM binding z-score [15]	PBM binding z-score [16]	PBM binding z-score [17]	PBM binding z-score [18]	PBM binding z-score [19]	PBM binding z-score [20]
TCGTGTAGATCAACAGGAGGTTAAGAAAGATCGA	-0.127	1.13	0.0557	0.789	-0.51	1.22	-0.0865	1.04	1.84	1.52	0.943	0.0646	0.363	-0.42	0.211	0.488	-0.663	1.06	-0.074	0.441
CGTCCAAGGTCAGCCGGTCAGTGAAAGCGACGTG	5.37	3.63	0.364	2.5	-0.165	4.18	2.43	3.24	0.459	1.79	2.51	2.75	-0.217	-1.45	2.55	2.9	0.408	3.71	0.671	5
TCTTGTGGATCAGCAGGTTAAGAAAGCTGGCCAA	0.261	0.254	-0.184	0.0295	-0.411	0.761	-0.589	1.27	2.47	1.83	1.59	0.745	-0.449	0.165	0.237	0.354	-0.204	0.573	0.249	0.338
GCGACTGGAGCAAAGCAGGTTACCATAAGGTTGG	-0.343	-0.594	-0.842	-0.498	-1.26	0.27	0.477	-0.112	-0.43	-0.311	1.03	0.463	-1.39	-1.59	0.00968	-0.101	-0.667	0.372	-0.65	-0.192
TAGCCTAGGTCATTGGGCCAGTATCGTACGCATC	4.61	3.37	0.842	2.55	0.185	3.85	3.26	3.52	0.601	2.34	2.91	3.95	0.593	-0.521	1.11	1.68	-0.331	2.39	0.0894	3.85
ATTTCTAGGTAAAGTTCAGTGAAAGATCGATAGA	1.69	2.17	1.41	1.4	1.27	2.82	3.19	4.21	2.41	4.03	4.75	4.3	2.07	2.14	2.58	2.41	2.25	1.36	2.45	2.95
ACTTACGGGTTAACGAGGTTATAGCACGCGTATA	2.07	2.74	0.54	2.31	0.221	3.12	1.66	2.16	0.682	1.49	1.74	2.15	0.886	1.18	1.01	2.88	0.801	2.6	0.88	1.69
TGAATGAGGTTAAAGAACAGGGAACGTGGCGTCG	2.39	1.98	-0.259	1.32	0.39	3.38	2.53	3.32	1.51	3.04	1.89	2.33	0.69	0.463	0.725	1.13	0.0217	1.52	0.262	1.95
TAGCCTAGGTCAGATCGGGCAAGTATACGCTATA	1.87	1.1	-0.305	0.779	-0.322	1.74	0.654	0.623	-0.284	0.343	0.264	1.08	-0.209	-0.848	-0.0891	0.344	-0.431	1.06	-0.377	2.99
CCGACTGGGGCACAAAGGTTACCATACCATCCGG	0.682	0.574	0.127	1.44	-1.09	3.24	4.16	5.34	2.72	5.14	3.32	4.48	-0.0878	-1.02	0.929	1.58	0.126	2.57	0.061	2.31
TTTCCAAGGTGAGCTGAGGTCGTTGATCCAACTC	2.71	1.69	-0.117	0.979	-0.192	1.94	0.0102	1.07	0.576	0.913	1.18	2.2	0.272	0.546	0.272	4.97	1.26	2.04	-0.538	2.1
ACTAGCAGGCCAAGGGTCACTCTAGATTAGTCCG	1.88	3.2	0.239	2.54	-0.423	4.44	7.53	7.29	6.21	7.97	0.951	3.59	-0.404	-0.203	2.32	2.94	-0.367	4.14	-0.113	3.1
CCTACTGGGCAATTCAGAGGTCATTGATCATATG	2.49	4.41	6.82	3.68	0.374	3.51	0.682	2.06	0.0551	0.942	1.37	1.97	0.00726	-0.498	2.09	4.71	2.44	4.45	0.887	2.82
TCGAGTAGGTTAGTCGGGCCATTCAGCCAACATA	-0.164	-0.373	-0.481	-0.437	-1.41	0.324	-0.134	0.911	0.94	0.798	1.97	1.9	-0.829	-1.18	-0.154	-0.339	-0.506	-0.314	-1	0.287
